According to PubChem BioAssay AID1347416 (National Center for Advancing Translational Sciences (NCATS), 2020):
The whole screen tested about 4,100 compounds, of which about 1,600 (39%) were called active. Another 25% or so got no clear call; they are omitted. The call rests on the fitted dose curve; in most records, active means well fitted inhibition curve with a large enough effect; inconclusive means small, poorly fitted or top-dose-only effect; inactive means no such curve, though single readings can be large or run the other way. The list shows a part of the results.

Experiment: qHTS Validation assay for Inhibitors of Plasmodium falciparum Dd2 growth in vitro; further: nearly all actives have a fitted effect of over 70% in size
Details: P. falciparum Dd2 in RBCs, SYBR Green growth, 72 h; series mostly up to 28.7 µM; activity change, negative = inhibition: at the top concentration
How it was run: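 P. falciparum Dd2-infected red blood cells (2.5% hematocrit, 0.3% parasitemia) grown 72 h at 37 °C under 5% O2 with compounds in a titration, 29 uM to 0.5 nM final. Growth read as SYBR Green-1 fluorescence after ~16 h lysis; artesunate 300 nM as positive control.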
On the % scale 0 is the no-effect control and ±100 the full control effect; potency means the concentration at half of the fitted maximal effect.

Activity change, negative = inhibition, inactive:
Cc1noc(C)c1S(=O)(=O)N1CCc2nc3cc(-c4ccccc4)[nH]n3c(=O)c2C1 4.23%, CCCC(=O)N=C1SC2CS(=O)(=O)CC2N1c1ccc(CC)cc1 (configuration not stated) 36.5%, Cc1cccc(-c2nnc(SCC(=O)NC3CC3)n2C)c1 83.7%, CNC(=O)c1cc(-c2ccc([S+](C)(=O)[O-])cc2)cc2c1OCCN2Cc1cccnc1 -24.3% [at 43.1 µM], O=C(C[C@@H]1CCNC[C@@H]1Cc1cc(COc2ccccc2)on1)NCc1cccs1 -17.5% [at 43.1 µM], O=C(Nc1ccccc1)c1cnc(N2CCCCC2)c2ccccc12 6.64%, COCCNc1nc2cc(C(=O)N3CC[C@H](CO)[C@@H](O)C3)ccc2n1C 19%, COc1cc(C(=O)Nc2ccccc2OCc2cc(=O)n3cc(C)sc3n2)cc(OC)c1OC 29.8%, CCOC(=O)c1c(C)oc2nc(C)nc(Nc3ccc(C)c(Cl)c3)c12 0.853%, COc1ccc(C(=O)N2CCN(c3nnc4cccc(C)n34)CC2)cc1F 6.68%, CS(=O)(=O)N(C1CC1)C1CCOC2(CCN(C(=O)C3(c4ccccc4)CC3)CC2)C1 (configuration not stated) 0.781%, CCCOc1cccc(C(=O)Nc2ccc(-c3cc4ccccc4oc3=O)c(C)c2)c1 -6.71%, Cc1ccc(C(=O)N2CCN(c3nnc4c(Cl)cccn34)CC2)cc1F -6.08%, CCOc1ccc(C(=O)NCc2nc3cccnc3n2Cc2cccc(OC)c2)cc1 20.1%, COc1ccc(C(=O)N[C@@H]2CCC[C@@H]2C(=O)NC(C)C)cc1 -18.7%, CCOc1ccc(C2Cn3nnc(-c4nc(-c5ccsc5)no4)c3CO2)cc1 (configuration not stated) 12.1%, CCC(O)c1cc2n(n1)CCN(C(=O)CN1CCOc3ccccc3C1)C2 (configuration not stated) 8.38%, CCN1CCN(C(=O)c2ccc3c(Cl)c4c(nc3c2)CCCC4)CC1 -2.92%, Cc1ccc(C(=O)N2CCCCCCNC(=O)[C@@H]3CCC[C@@H]32)s1 10.4%, CC(C)NC(=O)N1CCN(S(=O)(=O)c2ccccc2)[C@@H](C(=O)N[C@H](Cc2c[nH]c3ccccc23)C(N)=O)C1 15.9%, Cc1noc(C(C)N(C)C(=O)c2cc(COc3ccccc3F)[nH]n2)n1 (configuration not stated) 47.1%, CCCCNC(=O)c1cccc2c1CCN2S(=O)(=O)c1cccc(C)c1 -16.4%, O=C(CCCc1ccccc1)N1CCC[C@H]1c1nc(-c2ccccc2)no1 -16.8%, O=C(COc1ccccc1)NC1CC(=O)N(c2ccc3c(c2)OCCO3)C1 (configuration not stated) -5.97%, Cc1ccc([S+](=O)([O-])NC2CCCN(c3nc4ncccc4o3)C2)cc1 (configuration not stated) 0%, CCc1noc(-c2ccn3c(CNC(=O)Cc4ccccc4OC)nnc3c2)n1 8.77%, Cc1ccc(NC(=O)Cn2ccnc2)cc1C 49.5%, CC1(Cc2ccc3c(c2)OCO3)CCCN(C(=O)c2ccccc2-n2cncn2)C1 (configuration not stated) -5.72%, CCCc1noc(-c2cccn3c(CNC(=O)c4ccc(Cl)cc4)nnc23)n1 0%, CN(C)C[C@@H]1CN(S(C)(=O)=O)C[C@H]1NC(=O)c1ccccc1 12.9%, O=C(NCCc1c[nH]c2ccccc12)c1c(OCC2CC2)cc(=O)n2c1CCOCC2 -39.2%, CCN(c1ccccc1)S(=O)(=O)c1ccc(NC(=O)c2cc(=O)c3cc(C)ccc3o2)cc1 44%, CCCCc1ccc(NC(=O)CSC2=C(C#N)C(c3ccco3)C3=C(CCCC3=O)N2)cc1 (configuration not stated) -11.9%

Potency, active:
O=C(Nc1ccc(Cl)cc1)Nc1nc(-c2ccccc2O)cs1 6.68 µM, Cc1ccc(CN2CCOC[C@H]2c2ncc(C(C)(C)C)[nH]2)cc1 13.7 µM, Oc1ccccc1CN[C@H]1[C@H](O)[C@@H](N2CCC(Cc3ccccc3)CC2)[C@@H]2OC[C@H]1O2 3.44 µM, Cc1cnc(CC2CCN(S(=O)(=O)c3ccccc3)CC2)n1Cc1ccccc1 5.31 µM, COc1ccc(Nc2cnc3ccc(-c4ccc(OC)c(OC)c4)nn23)cc1 1.72 µM, O=C(Nc1ccc2c(N3CCCC3)ncnc2c1)c1ccc(Br)cc1 4.73 µM, COc1cccc(CN2CCC(N3CC(OCC4CC4)C34CCCCC4)CC2)n1 (configuration not stated) 4.22 µM, COc1cccc(Cn2c(Oc3ccccc3)nc3c2c(=O)n(C)c(=O)n3C)c1 4.73 µM, N=c1c2c(n(Cc3ccccc3)c3c1CCC3)CCC2 4.22 µM, COc1cccc(C(=O)N2CCC(N3C[C@H](O)C[C@H]3C(=O)N3CC=C(c4ccccc4)CC3)CC2)c1 9.44 µM, Cc1ccc(Sc2ccc(NC(=O)CCl)cc2)cc1C 9.44 µM, Cc1ccc(OCc2nc(C3CCN(C(=O)c4c5c(nc6ccccc46)CCCC5)CC3)no2)cc1 9.44 µM, CCN1CCN(Cc2ccc(NC(=O)c3ccc(C)c(NC(=O)C(=O)c4c[nH]c5ccccc45)c3)cc2C(F)(F)F)CC1 1.5 µM, Cc1nnc2c(N3CCN(c4ccccc4)CC3)nc3ccc(C(=O)c4ccccc4)cc3n12 0.842 µM, COc1ccc(OC)c(-n2c(-c3cccc(O)c3)n[nH]c2=S)c1 4.22 µM, O=C(Nc1nnc(SCc2ccc(F)cc2)s1)c1ccccn1 8.41 µM, COc1cnc(-c2ccccn2)nc1N(C)c1ccccc1 5.96 µM, CCc1ccc(C2=CC(c3cccc(C)c3)n3c(nc4ccccc43)N2)cc1 (configuration not stated) 15 µM, O=C1NC(=NC2CCCCC2)C2(CCN(Cc3ccc(F)cc3)C2)N1c1cc(F)cc(F)c1 (configuration not stated) 4.22 µM, Cc1cc(Nc2ccc(C(C)C)cc2)n2ncnc2n1 4.22 µM, O=C1c2ccccc2C(=O)c2[nH]c(=O)[nH]c21 5.96 µM, CSc1cccc(Nc2nc3c(S(=O)(=O)c4ccccc4)nnn3c3ccc(Cl)cc23)c1 1.88 µM, COc1cc(C(=O)Nc2ccc3nc(N4CCN(C)CC4)cc(C)c3c2)cc(OC)c1OC 3.35 µM, CCN1CCN(Cc2ccc(NC(=O)c3ccc(C)c(NC(=O)c4c[nH]c5cc(C(F)(F)F)ccc5c4=O)c3)cc2C(F)(F)F)CC1 0.531 µM, COc1ccc2[nH]c(C[C@@H]3C[C@@H](C(C)C)[C@H](CNCc4ccccc4O)C=C3C)nc2n1 0.243 µM, CC(=O)Oc1c(-c2ccc(NC(=O)CC(C)C)cc2)c(-c2ccc(F)cc2)nn1-c1ccc(F)cc1 13.3 µM, Cc1ccccc1OCCSc1nc2ccc(NC(=O)c3cccs3)cc2s1 5.31 µM, COc1ccc(-c2cc(C(F)(F)F)nc(SCCC(=O)Nc3cc(C)ccc3O)n2)cc1 1.88 µM, Cc1ccc(-c2nc3n(n2)C(c2ccccc2Cl)C=C(c2ccc(Cl)cc2)N3)cc1 (configuration not stated) 9.44 µM
